Experimental data from PubChem BioAssay AID1159580 (chemical genetic matrix, 2015).
“And” between values parts separate entries of the source, which are not always exact repeats. Equal values may be shown once. The campaign covered roughly 5,500 compounds. About 2,000 (36%) were called active. About 18% were inconclusive and are not listed. Cut-off read from the data, not from the text of the source: active = normalized growth mostly below about 0.91 (no sharp cut-off); inconclusive = no clear call, values can overlap the other calls; inactive = mostly above about 0.92. This is one part of the list.

Experiment: chemical genetic growth profiling, strain panel (AID 1159580);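 note: tested at 20 µM; growth read once vehicle control cultures reached saturation at 30 °C; 1 = growth at the plate median or of vehicle wells; lower values mean less growth of the strain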
Conditions: S. cerevisiae deletion strains, growth OD

Measured: normalized growth

CC1CCc2cc(F)cc3c(=O)c(C(=O)O)cn1c23 (configuration not stated)
inactive: locus YAL013W, strain DEP1, hits give low values 0.985 | locus YAL021C, strain ccr4, hits give low values 0.967 | locus YAL026C, strain drs2, hits give low values 0.981 | locus YAL030W, strain snc1, hits give low values 0.989 | locus YBL061C, strain skt5, hits give low values 0.985 | locus YBR009C, strain hhf1, hits give low values 0.987 | locus YBR021W, strain FUR4, hits give low values 0.943 | locus YBR023C, strain chs3, hits give low values 0.975 | locus YBR171W, strain sec66, hits give low values 0.979 | locus YBR229C, strain ROT2, hits give low values 0.98 | locus YBR231C, strain swc5, hits give low values 0.997 | locus YBR279W, strain paf1, hits give low values 0.985 | locus YCL011C, strain gbp2, hits give low values 0.988 | locus YCL016C, strain dcc1, hits give low values 0.977 | locus YCL029C, strain bik1, hits give low values 0.925 | locus YCL061C, strain MRC1, hits give low values 0.989 | locus YCL069W, strain vba3, hits give low values 0.992 | locus YCR088W, strain abp1, hits give low values 0.999 | locus YDL005C, strain med2, hits give low values 0.995 | locus YDL035C, strain GPR1, hits give low values 1 | locus YDL040C, strain nat1, hits give low values 0.999 | locus YDL074C, strain BRE1, hits give low values 0.972 | locus YDL101C, strain DUN1, hits give low values 0.974 | locus YDL134C, strain PPH21, hits give low values 0.975 | locus YDL185W, strain tfp1, hits give low values 0.981 | locus YDL192W, strain arf1, hits give low values 0.967 | locus YDR001C, strain nth1, hits give low values 0.992 | locus YDR069C, strain doa4, hits give low values 1 | locus YDR101C, strain arx1, hits give low values 0.962 | locus YDR137W, strain rgp1, hits give low values 0.942 | locus YDR150W, strain NUM1, hits give low values 0.981 | locus YDR159W, strain sac3, hits give low values 1.01 | locus YDR162C, strain NBP2, hits give low values 0.991 | locus YDR195W, strain ref2 0.99 | locus YDR297W, strain sur2, hits give low values 0.997 | locus YDR318W, strain mcm21, hits give low values 0.97 | locus YDR334W, strain swr1, hits give low values 0.986 | locus YDR335W, strain msn5, hits give low values 0.991 | locus YDR388W, hits give low values 0.952 | locus YDR392W, strain spt3, hits give low values 0.941 | locus YDR502C, strain sam2, hits give low values 0.984 | locus YEL003W, strain gim4, hits give low values 1 | locus YEL037C, strain rad23, hits give low values 0.993 | locus YEL061C, strain CIN8 (second series), hits give low values 0.993 | locus YEL061C, strain CIN8, hits give low values 0.985 | locus YER015W, strain faa2, hits give low values 0.982 | locus YER016W, strain bim1, hits give low values 1 | locus YER110C, hits give low values 0.976 | locus YER111C, strain swi4, hits give low values 0.984 | locus YER155C, strain BEM2 (second series), hits give low values 0.994 | locus YER155C, strain BEM2, hits give low values 0.975 | locus YER167W, strain BCK2, hits give low values 0.988 | locus YFR010W, strain ubp6, hits give low values 0.984 | locus YGL078C, strain dbp3, hits give low values 0.969 | locus YGL086W, strain mad1, hits give low values 0.987 | locus YGL167C, strain pmr1, hits give low values 0.993 | locus YGL173C, strain kem1, hits give low values 0.991 | locus YGL227W, strain vid30, hits give low values 0.985 | locus YGL240W, strain doc1, hits give low values 0.991 | locus YGL248W, strain PDE1, hits give low values 0.984 | locus YGL253W, strain hxk2, hits give low values 0.995 | locus YGR078C, strain PAC10, hits give low values 0.974 | locus YGR135W, strain pre9, hits give low values 0.974 | locus YGR229C, strain SMI1, hits give low values 1.01 | locus YGR252W, strain gcn5, hits give low values 1.04 | locus YHR013C, strain ard1, hits give low values 0.965 | locus YHR027C, strain rpn1, hits give low values 0.985 | locus YHR030C, strain SLT2, hits give low values 0.982 and 0.978 | locus YHR079C, strain IRE1 (second series), hits give low values 0.955 | locus YHR079C, strain IRE1, hits give low values 0.988 | locus YHR094C, strain hxt1, hits give low values 0.983 | locus YHR129C, strain ARP1, hits give low values 0.977 | locus YHR142W, strain chs7, hits give low values 0.981 | locus YHR200W, strain rpn10, hits give low values 0.969 | locus YIL066C, strain RNR3, hits give low values 0.974 | locus YIL073C, strain SPO22, hits give low values 0.991 | locus YIL125W, strain kgd1, hits give low values 0.985 | locus YIR030C, strain dcg1, hits give low values 0.972 | locus YJL092W, strain hpr5, hits give low values 0.988 | locus YJL095W, strain BCK1 (second series), hits give low values 0.989 | locus YJL095W, strain BCK1, hits give low values 0.948 and 0.982 | locus YJL115W, strain asf1, hits give low values 0.983 | locus YJL129C, strain trk1, hits give low values 1 | locus YJL134W, strain LCB3, hits give low values 0.984 | locus YJL154C, strain vps35, hits give low values 0.991 | locus YJL164C, strain tpk1, hits give low values 0.988 | locus YJL166W, strain qcr8, hits give low values 0.981 | locus YJL168C, strain set2, hits give low values 0.967 | locus YJL187C, strain SWE1 (second series), hits give low values 0.954 | locus YJL187C, strain SWE1, hits give low values 0.989 | locus YJR043C, strain POL32, hits give low values 0.979 | locus YJR066W, strain TOR1, hits give low values 0.897
